# Measurements as given in PubChem BioAssay AID588413 (Sanford-Burnham Center for Chemical Genomics, 2011).
# About 2,500 (0.74%) of roughly 340,000 compounds were called active. The entries come from a sample that favours actives as a whole. Values without a mark were called inactive.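 The calls were made as follows: active = inhibition above about 55% (limit read from the data); inactive = the rest.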
# Experiment: blockers of Gli reporter signaling – luciferase luminescence, Sufu-KO-LIGHT cells, uHTS, primary screen (AID 588413);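 also: 0% = DMSO-treated cells and 100% = wells with medium but no cells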
# Conditions: Sufu-KO-LIGHT fibroblasts, at 5 µM, stronger effect = higher value
row,Structure (SMILES),inhibition
1,Cc1cc(C)c2c(c1)NP(=S)(c1ccccc1)N2 (stereo not given),-6.68%
2,N[C@@H](Cc1c[nH]c2ccccc12)c1nnc(SCc2c(F)cccc2Cl)o1,-1.34%
3,COC(=O)COc1cc(C)cc2oc(=O)c3c(c12)CCCC3,-1.17%
4,CCOP(=O)(OCC)C(NC(=O)c1ccc(OC)cc1)C(Cl)(Cl)Cl (stereo not given),-2.69%
5,CCC(C)(O)C(=O)OC1C(=O)OC2CC3C(C)=CC(=O)C(O)C3(C)C3C4(O)OCC23C1C(C)C4O (stereo not given),82% (active)
6,CC(C)CN1CCN(Cc2ccccc2C(F)(F)F)CC1CCO (stereo not given),20.7%
7,O=C(O)CCn1cc(C=C2C(=O)NC(=S)NC2=O)c(-c2cccc(Br)c2)n1,-2.59%
8,CCOP(=O)(OCC)C(NC(=O)c1ccc(C)cc1)C(Cl)(Cl)Cl (stereo not given),2.77%
9,O=C(C1CC(=O)N(C2CCCC2)C1)N1CCC2(CC1)OCCO2 (stereo not given),-2.84%
10,CCCCCCCCCCCCn1ccc(=N)cc1,87.5% (active)
11,C=CCN(CC=C)C(=O)Nc1ccc(OCC)cc1,-12.4%
12,CCOc1ccc(-c2cc(C)[n+](CCN(CC)CC)c(-c3ccc(OCC)cc3)c2)cc1,77.8% (active)
13,Cc1ccccc1NC(=O)COC(=O)c1cc(C)n(C2CC2)c1C,0.92%
14,CNC(=O)Nc1ccc(C(O)(C(=O)OC)C(F)(F)F)cc1 (stereo not given),11.8%
15,CN(C)CC1Oc2ccccc2OC1(O)c1ccccc1 (stereo not given),-3.73%
16,CCOc1cccc(=NC2CCCCC2)c2c(C)[nH]c(C)c12,79% (active)
17,O=C1C2(Cl)C3(Cl)C4(Cl)C(Cl)(Cl)C5(Cl)C3(Cl)C1(Cl)C5(Cl)C24Cl (stereo not given),-3.44%
18,COc1ccc(NC(=O)c2cn(CCC#N)nc2-c2ccc([N+](=O)[O-])cc2)cc1,6.35%
19,COC(=O)C1=C(c2cc3ccccc3s2)C[C@@H]2CC[C@H]1N2C(=O)NC(C)C,9.18%
20,COc1cc(-n2c(=S)[nH]c3ccc(C)cc3c2=O)c(Cl)cc1Cl,-14.6%
21,CC1=C2C(=O)C3C(CC=C4CC(OC5OC(O)C(O)C(O)C5CO)CCC43C)C2CCC12OC1CC(C)CNC1C2C (stereo not given),-0.71%
22,Cc1ccnc(-n2c(C)cc(/C=C3\C(=O)NC(=S)N(C)C3=O)c2C)c1,7.71%
23,CCN(CC)CCOC(=O)c1cc2cc(COC)ccc2o1,0.39%
24,O=C1/C(=C\c2ccc3c(c2)OCO3)N2CCC1CC2,16.5%
25,O=C1NC(=O)C(CCc2ccccn2)(Cc2cccc(Cl)c2Cl)C(=O)N1c1ccc(Br)cc1 (stereo not given),0.16%
26,COc1ccc(-c2nn(CCC#N)cc2C(=O)Nc2ccc(C(C)=O)cc2)cc1,-28.4%
27,CC(=O)OC1C2(CC3N4C(=O)C5(CO)SSC4(CC31O)C(=O)N5C)OC(C)C(C)(C)C2=O (stereo not given),85.7% (active)
28,CC1=CC(=Cc2sc3ccccc3[n+]2C)C=C(C)O1,80.9% (active)
29,CC[C@H]1CC2CN3CCc4c([nH]c5ccccc45)C(C(=O)OC)(C2)C13 (stereo not given in full),8.02%
30,CC(C)Nc1nc(Cl)nc(NC(C)C)n1,1.26%
